Compound in the experiment: Nc1ncnc2c1ncn2[C@@H]1O[C@H](COP(=O)(O)OP(=O)(O)NP(=O)(O)O)[C@@H](O)[C@H]1O [adenylyl imidodiphosphate]
In words: NP40-soluble protein abundance relative to vehicle (solubility fold change) (ratio); higher = more soluble protein in presence of AMP-PNP. The method in brief:
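Each value is a fold change relative to the detergent-processed vehicle, calculated per replicate from vsn-normalised intensities. Jurkat crude lysate received eight concentrations (0.1 to 10 mM) for 10 min at room temperature and 3 min at 37 °C, then was solubilised in 0.8% NP40 with benzonase (60 min, 4 °C). The ultracentrifuged supernatant was TMT-labelled and run by LC-MS/MS in three independent experiments.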

Results on 15 targets are retold here after the supplement of paper PMC6411743.

± gives the standard deviation of the averaged measurements. About 6,200 targets were measured; listed, in parts, are those with the largest changes and a random draw of the rest.

Sequence of UniProt Q9HCU9 (Q9HCU9 whole entry, one chain of several): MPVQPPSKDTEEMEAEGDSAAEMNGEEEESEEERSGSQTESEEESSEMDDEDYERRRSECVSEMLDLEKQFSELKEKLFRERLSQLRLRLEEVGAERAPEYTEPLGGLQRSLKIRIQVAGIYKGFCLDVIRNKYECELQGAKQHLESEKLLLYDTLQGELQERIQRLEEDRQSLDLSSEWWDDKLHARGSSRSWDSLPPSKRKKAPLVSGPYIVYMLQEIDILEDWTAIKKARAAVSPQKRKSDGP
Sequence of UniProt O43795 (O43795 whole entry, one chain of several): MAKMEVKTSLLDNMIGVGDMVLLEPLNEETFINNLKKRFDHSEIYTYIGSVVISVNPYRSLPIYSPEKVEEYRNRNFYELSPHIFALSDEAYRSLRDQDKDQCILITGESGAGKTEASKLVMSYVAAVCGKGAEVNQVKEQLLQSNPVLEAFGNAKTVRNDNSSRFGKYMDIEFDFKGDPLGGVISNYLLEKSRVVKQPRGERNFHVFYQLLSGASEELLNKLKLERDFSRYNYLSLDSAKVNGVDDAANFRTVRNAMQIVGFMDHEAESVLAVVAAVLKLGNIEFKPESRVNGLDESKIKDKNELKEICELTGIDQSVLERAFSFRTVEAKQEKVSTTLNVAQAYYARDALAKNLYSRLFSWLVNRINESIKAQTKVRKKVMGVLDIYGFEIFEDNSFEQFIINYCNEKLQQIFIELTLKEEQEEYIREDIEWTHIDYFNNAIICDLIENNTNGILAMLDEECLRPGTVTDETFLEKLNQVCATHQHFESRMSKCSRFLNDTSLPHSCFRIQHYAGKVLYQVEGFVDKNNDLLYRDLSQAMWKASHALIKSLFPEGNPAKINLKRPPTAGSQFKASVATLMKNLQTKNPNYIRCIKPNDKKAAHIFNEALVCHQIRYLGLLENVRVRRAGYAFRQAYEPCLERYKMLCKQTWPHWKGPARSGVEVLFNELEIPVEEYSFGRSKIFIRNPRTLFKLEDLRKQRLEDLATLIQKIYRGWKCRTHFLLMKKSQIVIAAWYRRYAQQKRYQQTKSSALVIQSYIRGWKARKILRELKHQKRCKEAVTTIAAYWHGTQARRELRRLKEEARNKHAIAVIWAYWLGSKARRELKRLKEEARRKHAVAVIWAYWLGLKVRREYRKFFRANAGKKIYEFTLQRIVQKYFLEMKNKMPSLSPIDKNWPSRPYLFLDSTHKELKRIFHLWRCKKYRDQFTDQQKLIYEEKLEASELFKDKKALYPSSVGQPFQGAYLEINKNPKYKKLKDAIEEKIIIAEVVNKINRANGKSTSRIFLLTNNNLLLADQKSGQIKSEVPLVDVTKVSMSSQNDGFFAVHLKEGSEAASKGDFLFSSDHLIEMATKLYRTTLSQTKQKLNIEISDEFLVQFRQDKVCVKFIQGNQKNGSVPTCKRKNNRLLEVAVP
Sequence of UniProt O14646 (O14646 whole entry): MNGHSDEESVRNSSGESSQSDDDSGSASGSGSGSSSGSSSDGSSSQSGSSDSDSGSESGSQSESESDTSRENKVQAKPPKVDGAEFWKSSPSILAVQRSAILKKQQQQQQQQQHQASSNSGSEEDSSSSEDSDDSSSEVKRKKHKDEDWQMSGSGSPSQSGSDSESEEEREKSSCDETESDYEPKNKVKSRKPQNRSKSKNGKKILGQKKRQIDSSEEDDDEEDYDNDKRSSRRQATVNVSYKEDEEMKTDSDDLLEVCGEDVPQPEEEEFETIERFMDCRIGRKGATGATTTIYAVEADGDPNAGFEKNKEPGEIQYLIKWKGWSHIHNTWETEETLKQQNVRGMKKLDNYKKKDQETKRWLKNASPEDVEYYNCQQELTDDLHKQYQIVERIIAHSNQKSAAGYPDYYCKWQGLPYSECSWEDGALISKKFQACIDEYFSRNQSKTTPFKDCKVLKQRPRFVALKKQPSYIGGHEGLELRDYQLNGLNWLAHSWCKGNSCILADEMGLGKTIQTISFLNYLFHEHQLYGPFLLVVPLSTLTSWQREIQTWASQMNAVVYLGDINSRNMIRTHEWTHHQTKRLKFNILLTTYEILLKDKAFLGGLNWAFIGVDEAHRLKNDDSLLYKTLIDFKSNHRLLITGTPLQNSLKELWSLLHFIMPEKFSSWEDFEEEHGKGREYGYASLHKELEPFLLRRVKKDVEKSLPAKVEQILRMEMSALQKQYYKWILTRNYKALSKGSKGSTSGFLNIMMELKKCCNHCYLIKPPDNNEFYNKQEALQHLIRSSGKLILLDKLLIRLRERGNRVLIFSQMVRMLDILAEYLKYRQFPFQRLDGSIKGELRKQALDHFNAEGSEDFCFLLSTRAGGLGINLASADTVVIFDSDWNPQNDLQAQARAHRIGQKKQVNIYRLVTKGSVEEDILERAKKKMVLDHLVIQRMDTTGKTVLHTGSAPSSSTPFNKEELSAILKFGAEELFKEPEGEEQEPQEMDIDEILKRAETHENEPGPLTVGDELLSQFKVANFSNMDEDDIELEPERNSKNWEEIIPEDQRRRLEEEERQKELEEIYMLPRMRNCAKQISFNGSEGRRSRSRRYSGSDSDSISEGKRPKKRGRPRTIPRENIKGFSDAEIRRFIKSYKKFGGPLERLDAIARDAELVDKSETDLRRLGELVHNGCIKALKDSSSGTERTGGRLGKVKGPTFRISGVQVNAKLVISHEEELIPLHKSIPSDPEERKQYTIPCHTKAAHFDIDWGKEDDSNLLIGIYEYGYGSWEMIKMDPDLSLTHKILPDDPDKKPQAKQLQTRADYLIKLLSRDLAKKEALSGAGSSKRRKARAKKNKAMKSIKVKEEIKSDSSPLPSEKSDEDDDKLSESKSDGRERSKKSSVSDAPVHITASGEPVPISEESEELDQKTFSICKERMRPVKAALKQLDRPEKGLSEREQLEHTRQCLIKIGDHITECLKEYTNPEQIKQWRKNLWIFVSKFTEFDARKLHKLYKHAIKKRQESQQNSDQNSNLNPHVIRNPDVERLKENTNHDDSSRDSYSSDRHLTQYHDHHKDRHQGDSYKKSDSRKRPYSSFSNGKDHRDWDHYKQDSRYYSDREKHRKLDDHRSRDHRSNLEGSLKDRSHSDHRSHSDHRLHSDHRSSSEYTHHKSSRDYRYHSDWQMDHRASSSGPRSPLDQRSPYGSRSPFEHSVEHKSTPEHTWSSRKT
Sequence of UniProt Q71RG4 (Q71RG4 whole entry, one chain of several): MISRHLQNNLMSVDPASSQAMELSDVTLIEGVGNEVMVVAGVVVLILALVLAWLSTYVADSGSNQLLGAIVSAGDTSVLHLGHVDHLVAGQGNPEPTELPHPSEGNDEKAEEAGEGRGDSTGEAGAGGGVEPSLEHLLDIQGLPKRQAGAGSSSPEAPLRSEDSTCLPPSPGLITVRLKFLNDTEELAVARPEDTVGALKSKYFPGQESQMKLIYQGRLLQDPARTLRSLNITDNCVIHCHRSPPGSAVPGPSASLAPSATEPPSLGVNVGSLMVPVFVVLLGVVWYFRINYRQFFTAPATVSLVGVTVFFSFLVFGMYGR
Sequence of UniProt Q15262 (Q15262 whole entry, one chain of several): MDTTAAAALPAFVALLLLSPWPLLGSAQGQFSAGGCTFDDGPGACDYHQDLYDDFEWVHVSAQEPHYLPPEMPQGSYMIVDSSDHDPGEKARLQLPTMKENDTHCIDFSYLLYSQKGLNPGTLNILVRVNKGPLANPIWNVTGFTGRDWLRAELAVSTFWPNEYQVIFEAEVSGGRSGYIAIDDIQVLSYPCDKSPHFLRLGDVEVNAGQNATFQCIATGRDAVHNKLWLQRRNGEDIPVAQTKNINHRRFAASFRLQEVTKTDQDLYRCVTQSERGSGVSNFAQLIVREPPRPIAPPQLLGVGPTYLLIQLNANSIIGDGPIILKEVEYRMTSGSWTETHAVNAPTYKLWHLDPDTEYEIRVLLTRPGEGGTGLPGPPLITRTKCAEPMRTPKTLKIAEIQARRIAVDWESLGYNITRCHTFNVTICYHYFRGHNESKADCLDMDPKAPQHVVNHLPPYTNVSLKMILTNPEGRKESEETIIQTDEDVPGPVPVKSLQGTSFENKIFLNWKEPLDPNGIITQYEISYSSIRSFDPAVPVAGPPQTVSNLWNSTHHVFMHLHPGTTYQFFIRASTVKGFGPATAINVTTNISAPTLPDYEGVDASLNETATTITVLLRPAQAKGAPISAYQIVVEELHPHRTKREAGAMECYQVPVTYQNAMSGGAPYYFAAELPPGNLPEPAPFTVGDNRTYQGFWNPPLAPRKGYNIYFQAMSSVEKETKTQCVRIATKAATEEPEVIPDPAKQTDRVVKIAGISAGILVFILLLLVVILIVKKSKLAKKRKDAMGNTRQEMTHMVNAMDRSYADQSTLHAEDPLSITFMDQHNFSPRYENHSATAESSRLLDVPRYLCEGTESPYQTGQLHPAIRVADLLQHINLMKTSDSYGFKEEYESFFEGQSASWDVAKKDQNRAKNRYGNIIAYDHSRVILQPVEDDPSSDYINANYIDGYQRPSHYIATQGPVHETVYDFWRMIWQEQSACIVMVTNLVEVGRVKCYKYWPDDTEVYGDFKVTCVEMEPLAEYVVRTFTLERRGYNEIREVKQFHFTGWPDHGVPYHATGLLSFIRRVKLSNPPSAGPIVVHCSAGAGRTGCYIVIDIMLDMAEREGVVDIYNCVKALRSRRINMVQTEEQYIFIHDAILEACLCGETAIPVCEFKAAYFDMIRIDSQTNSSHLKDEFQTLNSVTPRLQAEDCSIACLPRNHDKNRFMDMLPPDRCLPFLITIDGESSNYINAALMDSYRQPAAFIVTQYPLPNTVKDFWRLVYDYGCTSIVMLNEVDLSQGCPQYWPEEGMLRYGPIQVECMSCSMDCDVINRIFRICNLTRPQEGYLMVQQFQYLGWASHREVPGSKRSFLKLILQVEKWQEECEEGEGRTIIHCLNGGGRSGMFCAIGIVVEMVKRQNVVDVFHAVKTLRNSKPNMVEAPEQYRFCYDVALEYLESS
Sequence of UniProt P61769 (P61769 whole entry, one chain of several): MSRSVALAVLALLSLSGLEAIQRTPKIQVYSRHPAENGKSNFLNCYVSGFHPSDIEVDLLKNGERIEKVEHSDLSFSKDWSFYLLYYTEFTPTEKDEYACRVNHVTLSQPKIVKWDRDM

Take H7C5G1|Q2TAA2 (UniProt Q2TAA2): the NP40-soluble protein abundance (concentration: 1mM) came to 0.995 ± 0.037; the NP40-soluble protein abundance (concentration: 2mM) came to 0.975 ± 0.015; the NP40-soluble protein abundance (concentration: 4mM) amounted to 0.98 ± 0.028; the NP40-soluble protein abundance (concentration: 6mM) was determined as 0.972 ± 0.016; the NP40-soluble protein abundance (concentration: 8mM) was found to be 0.965 ± 0.022; the NP40-soluble protein abundance (concentration: 10mM) is 0.981 ± 0.028.

Consider H0YKD8|P46779 (UniProt P46779), for which the NP40-soluble protein abundance turned out to be 1.05 ± 0.14 (concentration: 1mM); 1.02 ± 0.09 (concentration: 2mM); 1.01 ± 0.13 (concentration: 4mM); 0.993 ± 0.071 (concentration: 6mM); 0.919 ± 0.098 (concentration: 8mM); 1.05 ± 0.16 (concentration: 10mM).

For the target “A0A0A6YYH1|H0YLI7|P59780|Q7Z6K5-2 (UniProt Q7Z6K5+P59780+H0YLI7)”, the NP40-soluble protein abundance is, setting by setting: (concentration: 1mM) 1 ± 0.04; (concentration: 2mM) 1.01 ± 0.011; (concentration: 4mM) 0.9742 ± 0.0072; (concentration: 6mM) 0.974 ± 0.028; (concentration: 8mM) 0.965 ± 0.032; (concentration: 10mM) 0.968 ± 0.017.

On to A8MXP9|P43243 (UniProt P43243), for which the NP40-soluble protein abundance runs as follows: (concentration: 1mM) 1.03 ± 0.033; (concentration: 2mM) 1.07 ± 0.016; (concentration: 4mM) 1.05 ± 0.016; (concentration: 6mM) 1.07 ± 0.042; (concentration: 8mM) 1.08 ± 0.025; (concentration: 10mM) 1.1 ± 0.028.

With “F8VXC8|Q8TAQ2|Q8TAQ2-2|Q8TAQ2-3 (UniProt Q8TAQ2)”, the NP40-soluble protein abundance reads like this: (concentration: 1mM) 1.03 ± 0.034; (concentration: 2mM) 1.07 ± 0.04; (concentration: 4mM) 1.04 ± 0.047; (concentration: 6mM) 1.04 ± 0.1; (concentration: 8mM) 1.04 ± 0.064; (concentration: 10mM) 1.09 ± 0.1.

For the target “J3QRS9|O43670|O43670-2|O43670-4|X6R4W8 (UniProt O43670)”, the NP40-soluble protein abundance is, setting by setting: (concentration: 1mM) 1.09 ± 0.073; (concentration: 2mM) 1.09 ± 0.087; (concentration: 4mM) 1.15 ± 0.074; (concentration: 6mM) 1.25 ± 0.065; (concentration: 8mM) 1.29 ± 0.062; (concentration: 10mM) 1.34 ± 0.1.

As for UniProt O14646|O14646-2, the NP40-soluble protein abundance (concentration: 1mM) stood at 1.07 ± 0.052; the NP40-soluble protein abundance (concentration: 2mM) came to 1.15 ± 0.023; the NP40-soluble protein abundance (concentration: 4mM) is 1.23 ± 0.077; the NP40-soluble protein abundance (concentration: 6mM) turned out to be 1.33 ± 0.14; the NP40-soluble protein abundance (concentration: 8mM) was determined as 1.41 ± 0.11; the NP40-soluble protein abundance (concentration: 10mM) is 1.49 ± 0.15.

Turning to “C9J0Q5|C9JE98|C9JFD3|Q9Y618|Q9Y618-3|Q9Y618-4|Q9Y618-5 (UniProt Q9Y618)”, the NP40-soluble protein abundance turned out to be 1.03 ± 0.0079 (concentration: 1mM); 1.05 ± 0.04 (concentration: 2mM); 1.03 ± 0.035 (concentration: 4mM); 0.969 ± 0.057 (concentration: 6mM); 0.951 ± 0.02 (concentration: 8mM); 1.01 ± 0.052 (concentration: 10mM).

In the case of E9PDF6|O43795|O43795-2 (UniProt O43795), the NP40-soluble protein abundance runs as follows: (concentration: 1mM) 2.06 ± 0.29; (concentration: 2mM) 2.04 ± 0.2; (concentration: 4mM) 2.31 ± 0.29; (concentration: 6mM) 2.37 ± 0.28; (concentration: 8mM) 2.45 ± 0.32; (concentration: 10mM) 2.39 ± 0.27.

Turning to “E9PJF5|G5E9I4|H0YCF7|Q9HCU9 (UniProt Q9HCU9)”, the NP40-soluble protein abundance by setting is: (concentration: 1mM) 1.03 ± 0.018; (concentration: 2mM) 1.05 ± 0.04; (concentration: 4mM) 1.01 ± 0.012; (concentration: 6mM) 1 ± 0.016; (concentration: 8mM) 0.989 ± 0.041; (concentration: 10mM) 1.02 ± 0.051.

As to “E7ESS3|K7EKW3|Q71RG4|Q71RG4-2 (UniProt Q71RG4)”, the NP40-soluble protein abundance reads like this: (concentration: 1mM) 1.01 ± 0.037; (concentration: 2mM) 1.03 ± 0.045; (concentration: 4mM) 1 ± 0.039; (concentration: 6mM) 0.996 ± 0.012; (concentration: 8mM) 1.01 ± 0.037; (concentration: 10mM) 1 ± 0.032.

Turning to CCDC85C (UniProt A6NKD9), the NP40-soluble protein abundance runs as follows: (concentration: 1mM) 0.9594 ± 0.0012; (concentration: 2mM) 1.0044 ± 0.00019; (concentration: 4mM) 0.953 ± 0.035; (concentration: 6mM) 0.9849 ± 0.007; (concentration: 8mM) 0.9793 ± 0.0043; (concentration: 10mM) 0.9704 ± 0.0054.

As for “E9PGC5|Q15262-2|Q15262-3|Q15262-4|Q5TG12|Q15262 (UniProt Q15262)”, the NP40-soluble protein abundance reads like this: (concentration: 1mM) 1.02 ± 0.011; (concentration: 2mM) 1.04 ± 0.053; (concentration: 4mM) 1.02 ± 0.028; (concentration: 6mM) 1.01 ± 0.015; (concentration: 8mM) 0.997 ± 0.011; (concentration: 10mM) 1.01 ± 0.019.

Regarding H0YLF3|P61769 (UniProt P61769), the NP40-soluble protein abundance came to 0.99 ± 0.055 (concentration: 1mM); 0.977 ± 0.084 (concentration: 2mM); 0.923 ± 0.1 (concentration: 4mM); 0.879 ± 0.15 (concentration: 6mM); 0.971 ± 0.035 (concentration: 8mM); 0.917 ± 0.076 (concentration: 10mM).

Turning to H7C5A7|O14734 (UniProt O14734), the NP40-soluble protein abundance is 0.962 ± 0.017 (concentration: 1mM); 0.932 ± 0.036 (concentration: 2mM); 0.956 ± 0.013 (concentration: 4mM); 0.984 ± 0.061 (concentration: 6mM); 0.97 ± 0.015 (concentration: 8mM); 0.961 ± 0.02 (concentration: 10mM).
